# Test results reported in PubChem BioAssay (NCATS).
# Values without a mark were called inactive. Calls follow the shape of the dose curve; as a rule, active = well fitted inhibition curve with a large enough effect; inconclusive = small, poorly fitted or top-dose-only effect; inactive = flat fitted curve, though single readings scatter.
# Target: DNA polymerase III PolC-type (Bacillus subtilis (strain 168)) (UniProt P13267)
# Assay: qHTS Validation Assay for the Inhibitors of DNA Replication in Gram-Positive Bacteria (AID 485295);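 also: reconstituted holoenzyme with PolC plus beta clamp SSB and primase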
# Conditions: Gram-positive bacterial DNA replication assay; series mostly up to 57.1 µM; activity change, negative = inhibition: at the top concentration
# Protocol: B Subtilis DNA polymerase III holoenzyme complex was assayed for DNA production by fluorescent detection of the double-stranded DNA product with PicoGreen dye. The holoenzyme complex was reconstituted from the following purified protein components: DNA Polymerase III, beta subunit processivity factor, SSB single-stranded DNA binding protein, and Primase. Single-stranded, circular M13Gori was used as a substrate with dNTPs and NTPs also supplied to the substrate reagent. Compounds from the NCGC collection were incubated with the holoenzyme mixture for […] at room temperature to allow binding to occur, and then the reaction was started by the addition of substrate. After 30 min incubation at room temperature, PicoGreen solution containing EDTA was added to stop the reaction and to visualize the double-stranded DNA produced. Reaction progress was measured in a ViewLux CCD imager in fluorescence intensity mode by using 480 nm excitation and 540 nm emission filter set.
# 1. Thaw screening compounds.
# 2. Label assay plates. Prepare pipette tips, reagent reservoirs, buffers and controls.
# 1. Thaw Enzymes, DNA template, Nucleotides and PicoGreen dye concentrate. Thawed enzymes are stable on ice for ~1
# week. Other thawed components are stable indefinitely.
# 2. Prepare sufficient quantities of Enzyme, Substrate and PicoGreen Quench mixes (according to Table II). For the number of
# compound plates being screened.
# 3. Ensure that the tip wash station reservoirs have clean water and turn on recirculating chiller so that the chilled deck position
# 1. Load 2 uL of EDTA controls (250 mM, Background, 100 % inhibition) and 2 uL of DMSO controls (Negative control, 0%
# inhibition) in the screening plates (flat-bottomed black 384-well polypropylene, Greiner Bio-one).
# 2. Place Enzyme mix reservoir on the chiller position of the liquid handler deck. Make sure that chiller will maintain
# temperature of Enzyme mix at 4degC. Substrate mix and PicoGreen Quench can be stored at room temp.
# 3. Program liquid handling robotics to dispense 18 uL of Enzyme mix into assay plates. Wash tips.
# 4. Aspirate and dispense 2 uL of compound from compound plates, mix and Incubate at room temperature for 10 minutes.
# 5. Aspirate 5 ul of Substrate mix, dispense into assay plates and mix by pipetting. Wash tips.
# 6. Incubate at room temperature (21 +/- 1 deg C) for 20 minutes.
# 7. Quench reactions by addition of 25 uL PicoGreen Quench mix and mix by pipetting (using HTS robotics or bulk reagent
# dispenser such as a Multidrop or uFill). Keep plates in the dark or stacked until ready to read fluorescence.
# 8. Read fluorescence intensity of plates on plate reader using "Fluorescein (Ex 485 nm/ Em 535 nm, 0.1s)" setting.
# Sequence of DNA polymerase III PolC-type (Bacillus subtilis (strain 168)) (P13267 whole entry, looked up): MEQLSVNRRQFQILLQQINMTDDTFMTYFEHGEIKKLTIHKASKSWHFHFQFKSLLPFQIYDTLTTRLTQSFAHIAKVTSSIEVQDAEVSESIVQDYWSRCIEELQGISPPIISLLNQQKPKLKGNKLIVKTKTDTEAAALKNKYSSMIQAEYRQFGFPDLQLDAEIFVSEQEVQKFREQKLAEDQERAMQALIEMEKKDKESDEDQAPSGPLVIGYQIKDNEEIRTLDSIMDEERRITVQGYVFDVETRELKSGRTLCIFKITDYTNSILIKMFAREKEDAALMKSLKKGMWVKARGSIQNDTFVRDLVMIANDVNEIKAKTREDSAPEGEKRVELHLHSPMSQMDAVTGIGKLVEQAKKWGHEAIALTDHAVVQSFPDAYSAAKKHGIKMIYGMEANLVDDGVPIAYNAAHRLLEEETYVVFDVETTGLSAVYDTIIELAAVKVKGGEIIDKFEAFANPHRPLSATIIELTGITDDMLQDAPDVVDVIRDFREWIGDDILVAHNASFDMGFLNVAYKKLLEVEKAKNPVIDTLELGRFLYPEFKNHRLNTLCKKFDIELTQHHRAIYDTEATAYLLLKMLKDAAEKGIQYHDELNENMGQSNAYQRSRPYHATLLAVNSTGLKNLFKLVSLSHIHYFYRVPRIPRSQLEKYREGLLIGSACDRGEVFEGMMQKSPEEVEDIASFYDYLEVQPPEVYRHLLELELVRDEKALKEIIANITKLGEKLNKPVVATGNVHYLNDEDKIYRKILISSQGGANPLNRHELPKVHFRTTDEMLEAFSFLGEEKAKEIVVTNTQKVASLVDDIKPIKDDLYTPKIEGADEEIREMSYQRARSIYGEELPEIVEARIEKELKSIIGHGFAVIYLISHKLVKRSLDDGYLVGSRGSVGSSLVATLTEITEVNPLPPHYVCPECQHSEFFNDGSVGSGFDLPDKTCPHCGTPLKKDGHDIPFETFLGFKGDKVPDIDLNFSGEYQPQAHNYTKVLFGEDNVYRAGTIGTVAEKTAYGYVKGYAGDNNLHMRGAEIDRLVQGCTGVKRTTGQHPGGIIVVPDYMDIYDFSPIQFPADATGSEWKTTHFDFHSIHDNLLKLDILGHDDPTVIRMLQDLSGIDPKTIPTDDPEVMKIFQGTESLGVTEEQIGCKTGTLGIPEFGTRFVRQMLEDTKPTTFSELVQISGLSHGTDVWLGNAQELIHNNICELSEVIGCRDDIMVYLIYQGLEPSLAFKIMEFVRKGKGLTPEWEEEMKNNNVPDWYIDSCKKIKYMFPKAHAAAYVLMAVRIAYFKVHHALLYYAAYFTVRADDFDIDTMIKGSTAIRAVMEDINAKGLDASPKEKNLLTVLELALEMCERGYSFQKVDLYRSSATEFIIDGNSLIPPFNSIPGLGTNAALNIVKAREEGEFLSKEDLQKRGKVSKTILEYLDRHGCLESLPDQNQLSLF
row,Compound,"activity change, negative = inhibition [%]"
1,CNCCC(Oc1ccccc1OC)c1ccccc1 (stereo not given),0.318
2,Nc1ncn([C@@H]2O[C@H](CO)[C@@H](O)[C@H]2O)c(=O)n1,4.18
3,COC(=O)[C@H]1[C@H]2C[C@@H]3c4[nH]c5cc(OC)ccc5c4CCN3C[C@H]2C[C@@H](OC(=O)c2cc(OC)c(OC)c(OC)c2)[C@@H]1OC,-14.8
4,O=C1NCN(c2ccccc2)C12CCN(CCCC(c1ccc(F)cc1)c1ccc(F)cc1)CC2,-28
5,NC(=O)c1cn(Cc2c(F)cccc2F)nn1,1.19
6,COC(=O)[C@@H](N)Cc1ccc(O)c(O)c1,6.05
7,NC(=O)c1ncn([C@@H]2O[C@H](CO)[C@@H](O)[C@H]2O)c1O,3.29
8,CNCCCN1c2ccccc2CCc2ccccc21,2.39
9,CCCCNc1ccc(C(=O)OCCN(C)C)cc1,-3.79
10,CCN1CCc2nc(N)oc2CC1,1.69
11,CCCN(CCC)C(=O)C(CCC(=O)O)NC(=O)c1ccccc1 (stereo not given),4.79
12,CCN(Cc1ccncc1)C(=O)C(CO)c1ccccc1 (stereo not given),5.46
13,CN(C)C(=O)Oc1cccc([N+](C)(C)C)c1,3.94
14,CCN(CC)CC(=O)Nc1c(C)cccc1C,5.2
15,O=C(O)CCCCCCCC(=O)O,-0.981
16,CCn1ccnc1CC1COc2ccccc2O1 (stereo not given),2.96
17,OCCN1CCN(CC/C=C2/c3ccccc3Sc3ccc(C(F)(F)F)cc32)CC1,-11.1
18,CCN(CC)CCCN(c1ccccc1)C1Cc2ccccc2C1,-5.12
19,CCCCCN(CCCCC)C(=O)C(CCC(=O)O)NC(=O)c1ccc(Cl)c(Cl)c1 (stereo not given),-9.03
20,COCCCC/C(=N\OCCN)c1ccc(C(F)(F)F)cc1,4.26

row,Compound,"activity change, negative = inhibition [%]"
1,Cc1nc2ccccn2c(=O)c1CCN1CCC(C(=O)c2ccc(F)cc2)CC1,7.91
2,C=CCc1ccccc1OCC(O)CNC(C)C (stereo not given),-0.719
3,CN(C)C(=O)Oc1ccc[n+](C)c1,0.348
4,O=C(O)CN(CCOCCOCCN(CC(=O)O)CC(=O)O)CC(=O)O,-2.9
5,CCO/C([O-])=N/c1c[n+](N2CCOCC2)no1,4.02
6,C[C@]12CCC(=O)C=C1CC[C@@H]1[C@@H]2CC[C@@]2(C)[C@H]1CC[C@]2(O)C(=O)CO,-8.38
7,Cc1nnc(SCC2=C(C(=O)O)N3C(=O)[C@@H](NC(=O)Cn4cnnn4)[C@H]3SC2)s1,2.7
8,CCOC(=O)C1=C(C)NC(C)=C(C(=O)OC)C1c1cccc([N+](=O)[O-])c1 (stereo not given),-10.8
9,CCC(=O)c1ccc2c(c1)N(CCCN(C)C)c1ccccc1S2,-2.21
10,CC(C)NNC(=O)c1ccncc1,-6.08
11,CCN(CC)CCNC(=O)c1ccc(NC(C)=O)cc1,-4.88
12,CN(C)CC[C@@H](c1ccc(Br)cc1)c1ccccn1,-3.62
13,CSc1ccc(C(=O)c2[nH]c(=O)[nH]c2C)cc1,-5.72
14,CN(C)CCCN1c2ccccc2Sc2ccccc21,-11.4
15,CN(C)C/C=C(/c1ccc(Br)cc1)c1cccnc1,-3.38
16,CC[N+](C)(C)c1cccc(O)c1,0.79
17,C#CCN(C)CCCOc1ccc(Cl)cc1Cl,5.41
18,O=c1[nH]c(=O)n([C@H]2C[C@H](O)[C@@H](CO)O2)cc1Br,2.45
19,NC/C=C/C(=O)O,4.6
20,Cc1cc(C)c(/C=C2\C(=O)Nc3ccccc32)[nH]1,27.9
